The text below walks through data of PubChem BioAssay (Tox21).

Assay [1] in a line: qHTS assay to identify small molecule agonists of the hypoxia (HIF-1) signaling pathway - cell viability counter screen (AID 1224844; calls by dose curve; further: nearly all actives have a fitted effect of over 50% in size; further: potency means the concentration at half of the fitted maximal effect). Put shortly:
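Cells (HRE-bla ME-180, 2,000 per well) sat 5 hrs at 37C, got compound for 17 hrs, were read for CCF4-AM FRET, and were finally lysed with CellTiter-Glo for a 30 min room-temperature luminescence read.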
Background: qHTS replaces the single test concentration by a dilution series.

The nature of assay [2]: qHTS assay to identify small molecule agonists of the hypoxia (HIF-1) signaling pathway (AID 1224846; active means well fitted activation curve with a large enough effect in the signal ratio in the repeat runs, not every such curve was filed as active; the % refers to the signal ratio; further: on the % scale 0 is the no-effect control and ±100 the full control effect). Summed up: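 A low-serum medium (0.5% dialyzed FBS) holding 2,000 HRE-bla ME-180 cells per well is preincubated for 5 hrs, dosed with compounds by pintool, and kept a further 17 hrs at 37C, 5% CO2 before CCF4-AM FRET detection of beta-lactamase.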
Assay [3] is described as follows: qHTS assay to identify small molecule agonists of H2AX - cell viability counter screen (AID 1224847; calls by dose curve; further: nearly all actives have a fitted effect of over 30% in size; further: potency means the concentration at half of the fitted maximal effect). Summed up: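 For this counter screen, overnight-attached CHO-K1 cells received test compounds (15 concentrations, 0.76% DMSO final); 3 hr later at 37C, CellTiter-Glo reagent was added and luminescence recorded after 30 min at room temperature.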
A short description of assay [4]: A CellTox Green Cytotoxicity Assay to monitor cytotoxicity in HEK293 cells - 0 hour (AID 1224869). Further: on the % scale 0 is the no-effect control and ±100 the full control effect; nearly all actives have a fitted effect of over 50% in size. Put shortly: (§1)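 Fluorescence intensity, read at 0, 8, 16, 24, 32 and 40 h of compound treatment, reflected dye binding to DNA of dead HEK293 cells; compounds (23 nL, DMSO) were added 5 h after plating cells with reagent.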
A short description of assay [5]: qHTS RealTime-Glo MT Cell Viability Assay in HepG2 cells - 40 hour (AID 1224870). Further: nearly all actives have a fitted effect of over 50% in size. Further: potency means the concentration at half of the fitted maximal effect. Put shortly:
(§2)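 Real-time viability: cells seeded at 600 per well together with NanoLuc and cell-permeant prosubstrate, compounds added after 5 h incubation. Luminescence tracked at 0, 8, 16, 24, 32 and 40 h of exposure.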

Assay [6] can be described thus: qHTS RealTime-Glo MT Cell Viability Assay in HepG2 cells - 8 hour (AID 1224873). Further: nearly all actives have a fitted effect of over 55% in size. Further: potency means the concentration at half of the fitted maximal effect. Summed up:
as §2

Assay [7] in a line: A CellTox Green Cytotoxicity Assay to monitor cytotoxicity in HEK293 cells - 24 hour (AID 1224875). Further: nearly all actives have a fitted effect of over 45% in size. Further: potency means the concentration at half of the fitted maximal effect. On activity change: on the % scale 0 is the no-effect control and ±100 the full control effect. Put shortly:
as §1

A short description of assay [8]: A CellTox Green Cytotoxicity Assay to monitor cytotoxicity in HepG2 cells - 16 hour (AID 1224876). Further: nearly all actives have a fitted effect of over 45% in size. Further: potency means the concentration at half of the fitted maximal effect. Summed up: (§3)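 Using 1536-well format, dye-containing HepG2 suspension was seeded, allowed 5 h at 37 C/5% CO2, dosed by pintool with compounds, positive and negative controls, and imaged for fluorescence across 40 h.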
A short description of assay [9]: qHTS RealTime-Glo MT Cell Viability Assay in HepG2 cells - 32 hour (AID 1224877). Further: nearly all actives have a fitted effect of over 55% in size. Further: potency means the concentration at half of the fitted maximal effect. Put shortly:
(§4)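 qHTS, HepG2, 600 cells/well, RealTime-Glo (NanoLuc + prosubstrate) added with cells; 5 h preincubation; DMSO compound addition; 37 C; luminescence at 0/8/16/24/32/40 h.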

Assay [10] is described as follows: A CellTox Green Cytotoxicity Assay to monitor cytotoxicity in HepG2 cells - 24 hour (AID 1224878). Further: nearly all actives have a fitted effect of over 45% in size. Further: potency means the concentration at half of the fitted maximal effect. On Cytotoxicity: on the % scale 0 is the no-effect control and ±100 the full control effect. Put shortly:
as §3

The nature of assay [11]: A CellTox Green Cytotoxicity Assay to monitor cytotoxicity in HepG2 cells - 40 hour (AID 1224879). Further: nearly all actives have a fitted effect of over 40% in size. Further: potency means the concentration at half of the fitted maximal effect. Put shortly: as §3
The nature of assay [12]: qHTS RealTime-Glo MT Cell Viability Assay in HEK293 cells - 0 hour (AID 1224880). Further: top concentration of the series differs between compounds; on the % scale 0 is the no-effect control and ±100 the full control effect; nearly all actives have a fitted effect of over 45% in size. Summed up:
(§5)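 Viable HEK293 cells reduce a cell-permeant prosubstrate; the product diffuses out and is consumed by NanoLuc in the medium to give light. Compounds went in after a 5 h incubation and plates were read over the treatment course.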

A short description of assay [13]: qHTS RealTime-Glo MT Cell Viability Assay in HepG2 cells - 24 hour (AID 1224867). Further: nearly all actives have a fitted effect of over 50% in size. Further: potency means the concentration at half of the fitted maximal effect. Summed up:
as §4

Assay [14] is described as follows: qHTS RealTime-Glo MT Cell Viability Assay in HEK293 cells - 40 hour (AID 1224874). Further: nearly all actives have a fitted effect of over 50% in size. Further: potency means the concentration at half of the fitted maximal effect. On max response: on the % scale 0 is the no-effect control and ±100 the full control effect. To be noted: RealTime-Glo luminescence; max response: stronger effect = lower value. Summed up:
as §5

Assay [15] in a line: qHTS RealTime-Glo MT Cell Viability Assay in HEK293 cells - 32 hour (AID 1224868). Further: nearly all actives have a fitted effect of over 50% in size. Further: potency means the concentration at half of the fitted maximal effect. Put shortly: (§6)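 Assay medium contained NanoLuc luciferase plus cell-permeant prosubstrate, added with HEK293 cells at 600 cells/well. After 5 h at 37 C/5% CO2 compounds were added; plates stayed at 37 C for 40 h with serial luminescence reads.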
The nature of assay [16]: A CellTox Green Cytotoxicity Assay to monitor cytotoxicity in HEK293 cells - 40 hour (AID 1224871). Further: nearly all actives have a fitted effect of over 45% in size. Further: potency means the concentration at half of the fitted maximal effect. Put shortly:
as §1

Assay [17] is described as follows: qHTS RealTime-Glo MT Cell Viability Assay in HEK293 cells - 16 hour (AID 1224872). Further: nearly all actives have a fitted effect of over 50% in size. Further: potency means the concentration at half of the fitted maximal effect. Put shortly:
as §6

Assay [18] in a line: qHTS assay to identify small molecule antagonists of the estrogen related receptor (ERR) signaling pathway from Tox21 library (AID 1224848). Summed up:
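Antagonist-mode screen of the Tox21 10K library in an NTP-provided ERR reporter cell line; 18 h compound exposure at 37 C, luminescence measured with ONE-Glo.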

A short description of assay [19]: qHTS assay to identify small molecule agonists of the estrogen related receptor (ERR) signaling pathway from Tox21 library (AID 1224849; calls by dose curve; further: on the % scale 0 is the no-effect control and ±100 the full control effect; nearly all actives have a fitted effect of over 15% in size). The conditions noted are these: ERR reporter cell line, ONE-Glo luciferase, 18 h. Summed up:
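Screening used an NTP-provided ERR luciferase cell line. Compounds in DMSO were added 6 h after seeding and left 18 h at 37 C before a 30 min ONE-Glo step and luminescence reading.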

“And” between values parts separate entries of the source, which are not always exact repeats. Equal values may be shown once. Inconclusive results are not listed. Where a structure was tested more than once in an assay, its records may differ in their call. The source made the active and inactive calls. Unless noted, the call rests on the fitted dose curve; in most records, active means well fitted curve in the direction sought with a large enough effect in the repeat runs; inconclusive means weak or mixed curves; inactive means no such curve, though single readings can be large; an effect the other way counts as inactive or inconclusive.

With `C#C[C@]1(O)CC[C@H]2[C@@H]3CCC4=CC(=O)CCC4=C3C=C[C@@]21CC`, the Potency result in assay [1], in assay [4], in [5], in assay [6], in assay [7] and in assay [8] was “inactive” each time. Besides, the Potency result in [9], in assay [10] and in assay [11] was “inactive” in each case. The result in assay [2] and in [12] was inactive. Also, the Potency in [3] was 34.8 µM (active).

In the case of `[Cl-].[Cl-].[Hg+2]`, the Potency is 43.5 µM (active) in [1]; 17.8 µM (active) and 7.13 µM (active) in assay [3]; 48.8 µM (active) and 3.47 µM (active) in [13]; 3.89 µM (active) in assay [5]; 48.8 µM (active) and 3.89 µM (active) in assay [6]; 2.45 µM (active) in assay [14]. Moreover, the Potency in assay [7] is 21.8 µM (active) and 8.71 µM (active); in [8] it was 38.7 µM (active) and 3.89 µM (active); in [9], 54.7 µM (active) and 3.47 µM (active); in assay [10], 24.4 µM (active) and 3.89 µM (active). Besides, in assay [12], the outcome was inactive.

On to `O=C(O)c1cc(Cl)ccc1Cl`, for which the Potency entry in assay [1], in assay [3], in assay [13], in assay [15], in assay [4] and in assay [5] was “inactive” throughout. Also, the Potency result in assay [16], in [17], in assay [6], in assay [7], in [8] and in assay [9] was “inactive” in each case. For the same compound, the Potency result in assay [10] and in assay [11] was “inactive” in each case. In addition, the outcome in [2] and in assay [12] was inactive. In addition, in assay [14], the max response is 8.52% (inactive).

On to `Clc1ccc2ccccc2c1`, for which the Potency result in assay [1], in assay [3], in assay [13], in [4], in assay [5] and in assay [6] was “inactive” in each case. Further, the Potency result in assay [8], in [9], in assay [10] and in [11] was “inactive” throughout. The result in assay [2] and in [12] was inactive. Also, the Potency in [7] was 50.5 µM (active).

On to `C=CCSSCC=C`, for which the Potency entry in [1], in [3], in assay [15], in [4], in [5] and in [16] was “inactive” each time. Further, the Potency result in [17], in assay [6], in assay [8], in [9], in assay [10] and in [11] was “inactive” throughout. For the same compound, the call in assay [2] and in [12] was inactive. In addition, in assay [14], the max response is 1.18% (inactive).

Regarding `NCCc1cc(O)c(O)cc1O`, the Potency entry in assay [1], in [3], in assay [13], in assay [15], in assay [4] and in [5] was “inactive” each time. The Potency result in [16], in assay [17], in assay [6], in [7], in [8] and in assay [9] was “inactive” in each case. For the same compound, the Potency result in [10] and in assay [11] was “inactive” throughout. The compound was classed as inactive in assay [2] and in assay [12]. For the same compound, in [14], the max response was -1.21% (inactive).

Regarding `C=CC(=O)NC(C)(C)CC(C)=O`, the Potency entry in assay [1], in assay [13], in assay [15], in [4], in assay [5] and in [16] was “inactive” each time. The Potency result in assay [17], in assay [6], in assay [8], in [9], in assay [10] and in assay [11] was “inactive” throughout. Moreover, the outcome in [2] and in assay [12] was inactive. The max response in assay [14] is 3.92% (inactive).

`O=C(O)C(O)C(O)C(=O)O` (stereo unspecified): the Potency entry in assay [1], in assay [3], in [13], in [15], in [4] and in assay [5] was “inactive” each time. Also, the Potency result in assay [16], in assay [17], in assay [6], in [7], in assay [8] and in [9] was “inactive” in each case. Also, the Potency result in [10] and in assay [11] was “inactive” in each case. Moreover, the max response in [14] is -0.119% (inactive). Also, in assay [12], the result was inactive.

As for `CCCN(CCOc1c(Cl)cc(Cl)cc1Cl)C(=O)n1ccnc1`, the Potency entry in [1], in [13], in [4], in assay [5], in [16] and in [6] was “inactive” each time. The Potency result in assay [7], in assay [8], in assay [9] and in assay [10] was “inactive” throughout. Also, the result in [2] and in [12] was inactive. In addition, the Potency in [18] is 15.7 µM (active) and 24.3 µM (active); in [15] it was 19.9 µM (active) and 27.5 µM (active); in [17] it was 22.3 µM (active) and 27.5 µM (active); in assay [14] it was 19.9 µM (active) and 27.5 µM (active); in assay [11] it was 43.6 µM (active). For the same compound, the activity change, positive = activation in assay [19] (at 92.4 µM (top of the series)) was -62.9% (inactive) and -57.3% (inactive).

In the case of `O=C(O)C(F)(F)C(F)(F)C(F)(F)C(F)(F)C(F)(F)F`, the Potency result in assay [1], in assay [3], in assay [13], in assay [15], in [4] and in assay [5] was “inactive” in each case. In addition, the Potency entry in [16], in [17], in assay [6], in assay [7], in assay [8] and in assay [9] was “inactive” throughout. For the same compound, the Potency entry in [10] is “inactive”. Besides, the result in [2] and in assay [12] was inactive. Also, the max response in assay [14] is -1.16% (inactive).

Turning to `O=C1c2ccccc2C(=O)N1SC(Cl)(Cl)Cl`, the Potency in assay [1] is 3.83 µM (active) and 7.76 µM (active); in assay [3], 12.5 µM (active); in [18] it was 30.2 µM (active) and 30.6 µM (active); in assay [15] it was 6.82 µM (active) and 6.92 µM (active); in assay [5], 34.2 µM (active) and 15.5 µM (active); in assay [16], 10.8 µM (active) and 11 µM (active). In addition, the Potency in assay [17] is 3.42 µM (active) and 3.89 µM (active); in [14] it was 6.82 µM (active) and 9.77 µM (active); in assay [8], 43 µM (active) and 54.9 µM (active); in assay [9], 34.2 µM (active) and 13.8 µM (active); in assay [10], 34.2 µM (active) and 21.9 µM (active); in [11], 21.6 µM (active) and 12.3 µM (active). Besides, the activity change, positive = activation in [19] (at 92.4 µM (top of the series)) is -68.2% (inactive) and -64.1% (inactive). In addition, in assay [4], the Potency entry was “inactive”. Moreover, the compound was classed as inactive in assay [12].

On to `CCCCCCCCCCCC[N+](C)(C)CCOc1ccccc1`, for which the Potency was 24.6 µM (active) and inactive in [1]; 89.8 µM (active) and 49.2 µM (active) in [3]; 19.3 µM (active) and 21.1 µM (active) in assay [18]; 7.76 µM (active) and 9.52 µM (active) in assay [15]; 19.5 µM (active) and 6.01 µM (active) in assay [5]; 19.5 µM (active) and 19 µM (active) in assay [17]. Besides, the Potency in assay [6] was 55 µM (active) and 23.9 µM (active); in assay [14], 6.92 µM (active) and 9.52 µM (active); in assay [7], 17.4 µM (active) and 23.9 µM (active); in assay [8], 24.6 µM (active) and 19 µM (active); in assay [9] it was 19.5 µM (active) and 7.56 µM (active); in assay [10], 15.5 µM (active) and 8.49 µM (active). Further, the values for the activity change, positive = activation in assay [19] (at 42.5 µM (top of the series)) and in [19] (at 92.4 µM (top of the series)) were -65.5% (inactive) and -76.3% (inactive), respectively. In addition, in assay [4], the Potency result was “inactive”. Besides, the compound was called inactive in [12].
